# Data reported in PubChem BioAssay (NCI).
# About 83,000 compounds went through this panel and 20% of them were active in at least one assay; those are over-represented in the sample as a whole.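 For each line, cells grew in 96-well plates with the test compound present at a single concentration for 48 hours.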 Unmarked numbers belong to inactive results. The source made the active and inactive calls. How the source made its calls: active means growth percent below 10; inactive means the rest.
# Tested on: HL-60(TB) leukemia
# Test: NCI-60 one-dose screen, 48 h (100 = growth as untreated, 0 = no growth, -100 = all killed)
# Conditions: 10 µM unless noted
row,SMILES,growth
1,C#CC(F)(F)[C@]1(O)CC[C@H]2[C@@H]3CCC4=CC(=O)CCC4=C3[C@@H](c3ccc(C(C)=O)cc3)C[C@@]21C,-62.6% (active)
2,O=C(CCCCl)NNc1nccc(Nc2ccc(S(=O)(=O)Nc3ccncc3)cc2)n1,127%
3,O=C(O)c1cn(C2CC2)c2cc(N3CCN(Cc4cc(Cl)ccc4O)CC3)c(F)cc2c1=O,46.4%
4,Nc1ncc(-c2ccc3ncnc(N4CCc5cc(F)c(Cl)cc54)c3c2)cc1C(F)(F)F,21.5%
5,Cc1cc(Nc2nc(N3CCN(C)CC3)nc3ccccc23)n[nH]1,96.6%
6,COCCn1cc(-c2csc(-c3c[nH]c4ccccc34)n2)c2cccnc21,14.1%
7,C[N+]1=C(/C=C\C=C\c2ccccc2)C(C)(C)c2ccccc21,-22.2% (active)
8,O=C(c1nc2ccccc2[nH]1)C1C(c2ccc(Br)cc2)C2CC3CCCC[C@H]3N2[C@@]12C(=O)Nc1cc(Cl)ccc12 (stereo not given in full),12.4%
9,[N-]=[N+]=NCc1ncc(-c2ccc(C(F)(F)F)cc2)c(NC2CCCCCC2)n1,43.4% [50 µM]
10,CC(=O)OC[C@H]1O[C@@H](n2c(=O)cc(N)[nH]c2=O)C(OC(C)=O)[C@@H]1OC(C)=O (stereo not given in full),107%
11,Nc1nc(N)c2c(n1)NC(c1ccc(Cl)cc1)CC(c1cccc(Nc3ccncc3)c1)=N2 (stereo not given),39%
12,O=C1OCC2=C1C(c1cccc([N+](=O)[O-])c1)c1cc3c(cc1N2CCO)CCC3 (stereo not given),-26.9% (active)
13,N#C/C(=C\N1C(=O)/C(=C/c2cccc([N+](=O)[O-])c2)SC1=S)c1nc2ccccc2s1,94.5%
14,COc1cc2c3c(cccc3c1)C(=O)N(CCN1CCCC1)C2=O,26%
15,O=C(Nc1ccc(-n2cc(-c3ccncc3)c(-c3ccc(Cl)c(O)c3)n2)cc1)c1ccc(Cl)c(C(F)(F)F)c1,-29.1% (active)
16,CCCCNC(=O)NS(=O)(=O)c1ccc(N2N=C(c3cc(C)ccc3C)CC2c2cc(OC)c(OC)c(OC)c2)cc1 (stereo not given),-16.1% (active)
17,CCOC(=O)/C=C/c1c(C)[nH]c(=O)[nH]c1=O,75.3%
18,O=C(CSc1nccc(Nc2ccc(S(=O)(=O)Nc3nccs3)cc2)n1)c1ccc(C(F)(F)F)cc1,103%
19,COc1cc(C2C=C(c3cccc(NC(C)=O)c3)Nc3ncnn32)cc(OC)c1OC (stereo not given),-35.2% (active)
20,O=c1c2cc(F)ccc2sc2c(NCCCNCCO)nc3ccc(F)cc3c12,54.6%

row,SMILES,growth
1,CN(C)CCn1c2ccc(Br)cc2c2nc3ccccc3nc21,26.2%
2,O=C1OCC2=C1C(c1ccncc1)c1cc3c(cc1N2CCO)OCO3 (stereo not given),99.2%
3,Cc1ccc(-c2nc(/C=N/Nc3cc(C)nc4ccc(Br)cc34)c(C)o2)cc1,-37.4% (active)
4,CCCCCN(CCCCC)CCCNc1c2c(nc3ccc(Cl)cc13)CCCC2,48.8%
5,COc1ccc(NS(=O)(=O)c2ccc(-c3cnc(C4CC4)o3)cc2)cc1,76.3%
6,COc1ccc(CN2c3ccccc3Sc3ccccc32)c(C(F)(F)F)c1,23.7%
7,CCOC(=O)C1C(=O)C(=O)N(C(C)C)C1C(=O)OCC (stereo not given),123%
8,COC(=O)Cc1cc(COC(C)=O)ccc1C,84.8%
9,O=C(NC1=CC(=O)c2ccccc2C1=O)c1ccccc1,-30.8% (active)
10,O=C(c1ccccc1)N(CCCCl)C(=O)N(CCCCl)C(=O)c1ccccc1,94%
11,CSc1nc(C)c([N+](=O)[O-])c(N)n1,90.2%
12,O=C(CSSCC(=O)c1ccc(Cl)cc1)c1ccc(Cl)cc1,44.7%
13,Cc1ccc(S(=O)(=O)Nc2c(Br)cc(Br)cc2C(N)=O)cc1,83%
14,CCOc1ccccc1CN1CCc2nc3cc(C(C)(C)C)[nH]n3c(=O)c2C1,99.4%
15,c1ccc(Nc2nnc(-c3cc(-c4cccnc4)n(-c4ccccc4)n3)s2)cc1,70.8%
16,Cc1nc2cccc(NCc3ccc(C(=O)NO)cc3)c2c(=O)n1-c1ccccc1,27.2%
17,Cc1cn(-c2cc(NC(=O)c3ccc(C)c(Nc4nccc(-c5cnccn5)n4)c3)cc(C(F)(F)F)c2)cn1,33.4%
18,Nc1ccc(C2=NN(C(=O)c3cc(-c4ccc(Cl)cc4)nc4ccccc34)C(c3ccccc3)C2)cc1 (stereo not given),-6.07% (active)
19,COc1ccc(-c2c(NC(=O)Nc3ccc(Cl)c(C(F)(F)F)c3)cnn2-c2ccc(S(N)(=O)=O)cc2)cc1,-15% (active)
20,CCOC(=O)/C=C/C(=O)[C@H](CC(C)C)NC(=O)[C@H](Cc1ccccc1)NC(=O)OCc1ccccc1,25.9%
